Assay results taken from PubChem BioAssay (NCI).
This is part of a sample that, as a whole, favours compounds with a hit. Of some 83,000 tested, about 20% had one in any assay.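 Interpretation: 100, growth as untreated; towards 0, rising growth inhibition; 0, no net growth; 0 to -100, cell death. Compounds scoring below 10 were considered active.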 Calls of active or inactive are those of the source.

How the values were obtained:
Assay in all cases: NCI-60 one-dose screen, 48 h (100 = growth as untreated, 0 = no growth, -100 = all killed)
Conditions in all cases: 10 µM unless noted
HCT-15 colon = test system: HCT-15 colon
HT29 colon = test system: HT29 colon
SNB-75 CNS = test system: SNB-75 CNS
SNB-19 CNS = test system: SNB-19 CNS
U251 CNS = test system: U251 CNS
PC-3 prostate = test system: PC-3 prostate
SK-MEL-5 melanoma = test system: SK-MEL-5 melanoma
UACC-62 melanoma = test system: UACC-62 melanoma
LOX IMVI melanoma = test system: LOX IMVI melanoma
SK-MEL-28 melanoma = test system: SK-MEL-28 melanoma

Measured: growth

COc1ccc(-c2nn(-c3ccc(NC(=O)c4cc(Cl)cc(Cl)c4)cc3)cc2-c2ccncc2)cc1Cl
inactive: HCT-15 colon 21.7% | SNB-75 CNS 72.4% | SNB-19 CNS 82.8% | U251 CNS 39.2% | PC-3 prostate 47.9% | SK-MEL-5 melanoma 54.8% | UACC-62 melanoma 63.5% | LOX IMVI melanoma 22.9% | SK-MEL-28 melanoma 75.1%
active: HT29 colon 8.22%

O=C(O)c1cc2ccccc2cc1Nc1ccccc1
inactive: HCT-15 colon 99.4% | HT29 colon 117% | SNB-75 CNS 102% | SNB-19 CNS 94.6% | U251 CNS 93.5% | PC-3 prostate 95.7% | SK-MEL-5 melanoma 69.4% | UACC-62 melanoma 103% | LOX IMVI melanoma 91.8% | SK-MEL-28 melanoma 107%

Cc1cn(C2CC(N=[N+]=[N-])C(COP(=O)(O)OP(=O)(O)OP(=O)(O)O)O2)c(=O)[nH]c1=O (stereo not given)
inactive: HCT-15 colon 120% | HT29 colon 99.8% | SNB-75 CNS 85.3% | SNB-19 CNS 102% | U251 CNS 109% | PC-3 prostate 92.4% | SK-MEL-5 melanoma 106% | UACC-62 melanoma 112% | LOX IMVI melanoma 101% | SK-MEL-28 melanoma 99.1%

CC(=O)N1N=C(CCC(=O)c2nc3ccc([N+](=O)[O-])cc3[nH]2)OC1c1ccc(O)cc1 (stereo not given)
inactive: HCT-15 colon 97.1% | HT29 colon 76.5% | SNB-75 CNS 97.9% | SNB-19 CNS 107% | U251 CNS 109% | PC-3 prostate 101% | SK-MEL-5 melanoma 112% | UACC-62 melanoma 105% | LOX IMVI melanoma 94.8% | SK-MEL-28 melanoma 115%

CC(C)[C@@H]1NC(=O)[C@]2(C)CSC(=N2)c2ccnc(c2)CNC(=O)C[C@@H](/C=C/CCS)OC1=O
inactive: HCT-15 colon 52% | SNB-75 CNS 25.8% | SNB-19 CNS 23.6% | PC-3 prostate 17.7% | SK-MEL-28 melanoma 16.6%
active: HT29 colon 2.76% | U251 CNS -66.6% | SK-MEL-5 melanoma -88.2% | UACC-62 melanoma -36.7% | LOX IMVI melanoma -94.9%

O=C(CNc1cccnc1)Nc1ccc(C(=O)/C=C/c2ccc(Cl)cc2)cc1
inactive: HCT-15 colon 88.6% | HT29 colon 90% | SNB-75 CNS 87.8% | SNB-19 CNS 101% | U251 CNS 82.1% | PC-3 prostate 89.4% | SK-MEL-5 melanoma 91.1% | UACC-62 melanoma 84.9% | LOX IMVI melanoma 86% | SK-MEL-28 melanoma 96.4%

CCC1CN2C(=N1)c1ccccc1-c1cc(Cl)ccc12 (stereo not given)
active: HT29 colon 5.27% | SK-MEL-5 melanoma -5.14% | UACC-62 melanoma 3.38% | LOX IMVI melanoma 2.76%
inactive: HCT-15 colon 18.3% | SNB-75 CNS 42.6% | SNB-19 CNS 26.2% | U251 CNS 14.8% | PC-3 prostate 21.6% | SK-MEL-28 melanoma 70.7%

Cc1cc(NC(=O)c2cccc(C(F)(F)F)c2)ccc1-n1ccc2c(NC(=O)c3ccccc3)nccc21
inactive: HCT-15 colon 92.3% | HT29 colon 94.5% | SNB-75 CNS 91.2% | SNB-19 CNS 98.4% | U251 CNS 95.7% | PC-3 prostate 74.6% | SK-MEL-5 melanoma 101% | UACC-62 melanoma 96.9% | LOX IMVI melanoma 101% | SK-MEL-28 melanoma 104%

c1ccc(-c2nc3sc(C(c4ccccc4)c4ccccc4)nn3c2-c2ccccc2)cc1
inactive: HCT-15 colon 87.9% | HT29 colon 94.9% | SNB-75 CNS 85% | SNB-19 CNS 109% | U251 CNS 102% | PC-3 prostate 78.7% | SK-MEL-5 melanoma 109% | UACC-62 melanoma 89% | LOX IMVI melanoma 89.4% | SK-MEL-28 melanoma 102%

O=C(NCCNc1nccc(-c2c(-c3cccc(O)c3)nc3sccn23)n1)Nc1cc(C(F)(F)F)cc(C(F)(F)F)c1
inactive: HCT-15 colon 79.2% | HT29 colon 63.1% | SNB-75 CNS 66.1% | SNB-19 CNS 90.8% | U251 CNS 77% | PC-3 prostate 51.2% | SK-MEL-5 melanoma 59.7% | UACC-62 melanoma 54.4% | LOX IMVI melanoma 60.6% | SK-MEL-28 melanoma 68.8%

COc1ccc(/C=C/C(=O)c2ccc(-n3cc(CN4CCN(c5cc6c(cc5F)c(=O)c(C(=O)O)cn6C5CC5)CC4)nn3)cc2)cc1OC
inactive: HCT-15 colon 33.8% | SNB-75 CNS 65.5% | SNB-19 CNS 44.7% | U251 CNS 10.6% | SK-MEL-5 melanoma 50.9% | UACC-62 melanoma 54.1% | SK-MEL-28 melanoma 34.6%
active: HT29 colon 4.76% | PC-3 prostate 9.95% | LOX IMVI melanoma -1.51%

Cc1ccccc1C[P+](c1ccccc1)(c1ccccc1)c1ccccc1
inactive: HCT-15 colon 107% | HT29 colon 10.5% | SNB-19 CNS 28.7% | U251 CNS 16.4% | PC-3 prostate 14.5% | UACC-62 melanoma 18.8% | LOX IMVI melanoma 14.7% | SK-MEL-28 melanoma 27.2%
active: SNB-75 CNS 9.33% | SK-MEL-5 melanoma -23.2%

COc1ccc(C(=O)NC(=O)Nc2ccc3c(c2)NC(=O)/C3=C\c2[nH]c(C)c(C(=O)O)c2C)cc1
inactive: HCT-15 colon 93.5% | HT29 colon 45.1% | SNB-75 CNS 73.7% | SNB-19 CNS 80.3% | U251 CNS 52.9% | PC-3 prostate 86.1% | SK-MEL-5 melanoma 87.1% | UACC-62 melanoma 91.3% | LOX IMVI melanoma 82.5% | SK-MEL-28 melanoma 102%

C=C1C(=O)O[C@H]2[C@H]1CC/C(COC(=O)c1ccc3ccccc3c1)=C\CC[C@@]1(C)O[C@@H]21
active: HCT-15 colon -45.4% | HT29 colon -87.5% | U251 CNS -67.3% | PC-3 prostate -64% | SK-MEL-5 melanoma -74.6% | UACC-62 melanoma -73% | LOX IMVI melanoma -89.7% | SK-MEL-28 melanoma -61.2%
inactive: SNB-75 CNS 25.1% | SNB-19 CNS 11.6%

CC(=O)Cc1cccnc1
inactive: HCT-15 colon 107% | HT29 colon 106% | SNB-75 CNS 104% | SNB-19 CNS 98.8% | U251 CNS 98.6% | PC-3 prostate 94.3% | SK-MEL-5 melanoma 101% | UACC-62 melanoma 95.6% | LOX IMVI melanoma 99.9% | SK-MEL-28 melanoma 113%

COc1cc2ncn3c(=O)c4c5c(sc4nc3c2cc1OC)CCCCC5
inactive: HCT-15 colon 107% | HT29 colon 112% | SNB-75 CNS 73.2% | SNB-19 CNS 102% | U251 CNS 102% | PC-3 prostate 90.9% | SK-MEL-5 melanoma 94.9% | UACC-62 melanoma 93.7% | LOX IMVI melanoma 88.2% | SK-MEL-28 melanoma 107%

COc1ccc(-c2coc3c(CO)c(O)ccc3c2=O)cc1
active: U251 CNS -58.9% | PC-3 prostate -27.7% | LOX IMVI melanoma -27.9%
inactive: HCT-15 colon 43.2% | HT29 colon 85.8% | SNB-75 CNS 115% | SNB-19 CNS 72.5% | SK-MEL-5 melanoma 58.7% | UACC-62 melanoma 32.5% | SK-MEL-28 melanoma 88.8%

Cc1nccc2c3ccc(OCc4cn(-c5ccc(Br)cc5)nn4)cc3n(CCCc3ccccc3)c12
inactive: HCT-15 colon 60.5% | HT29 colon 10.5% | SNB-75 CNS 26.7% | SNB-19 CNS 56.1% | PC-3 prostate 14.1% | SK-MEL-5 melanoma 30.4%
active: U251 CNS -61% | UACC-62 melanoma 6.16% | LOX IMVI melanoma -39.6% | SK-MEL-28 melanoma -67.6%

CCn1cc(/C=C2\Oc3cc(OCC#N)ccc3C2=O)c2cc(OC)ccc21
active: HT29 colon 5.44%
inactive: HCT-15 colon 21.5% | SNB-75 CNS 19.1% | SNB-19 CNS 29.8% | U251 CNS 24.2% | PC-3 prostate 16.7% | SK-MEL-5 melanoma 24.6% | UACC-62 melanoma 44.6% | LOX IMVI melanoma 33.1% | SK-MEL-28 melanoma 70.5%

CC(C)(C)NCC(O)COc1c(Br)c(Br)c(Br)c2c1OC(C)(C)C2 (stereo not given)
active: HCT-15 colon -66.9% | HT29 colon -72.7% | SNB-75 CNS 5.77% | SNB-19 CNS -47.2% | U251 CNS -92.4% | PC-3 prostate -90.2% | SK-MEL-5 melanoma -97% | UACC-62 melanoma -79.8% | LOX IMVI melanoma -90.9% | SK-MEL-28 melanoma -83.7%

O=C(Nc1cccc(-n2ccc3c(NC(=O)c4ccccc4)nccc32)c1)Nc1cc(C(F)(F)F)cc(C(F)(F)F)c1
inactive: SNB-75 CNS 38.7% | SNB-19 CNS 20.5% | PC-3 prostate 11.1% | UACC-62 melanoma 11.6% | LOX IMVI melanoma 22.5% | SK-MEL-28 melanoma 35.4%
active: HCT-15 colon 5.94% | HT29 colon -16.3% | U251 CNS 0.587% | SK-MEL-5 melanoma -82.1%

CCCCNC(=O)Oc1ccc(/C(=C(/CC)Cc2ccccc2)c2ccc(OCCCN(C)C)cc2)cc1
inactive: HCT-15 colon 57.7% | HT29 colon 15.4% | SNB-75 CNS 75.5% | SNB-19 CNS 90.7% | U251 CNS 68.9% | PC-3 prostate 81.2% | SK-MEL-5 melanoma 84.5% | UACC-62 melanoma 106% | LOX IMVI melanoma 59% | SK-MEL-28 melanoma 95.9%

NC(N)=N/N=C/c1ccc([N+](=O)[O-])cc1
inactive: HCT-15 colon 105% | HT29 colon 105% | SNB-75 CNS 83.4% | SNB-19 CNS 109% | U251 CNS 105% | PC-3 prostate 94.5% | SK-MEL-5 melanoma 100% | UACC-62 melanoma 91.6% | LOX IMVI melanoma 96% | SK-MEL-28 melanoma 109%

CC(C)Cn1cnc2c3ccccc3nc(NCn3nc(-c4cc(Cl)cc(Cl)c4Cl)oc3=S)c21
inactive: HCT-15 colon 106% | HT29 colon 98.5% | SNB-75 CNS 90% | SNB-19 CNS 111% | U251 CNS 99% | PC-3 prostate 86.2% | SK-MEL-5 melanoma 85.3% | UACC-62 melanoma 90.1% | LOX IMVI melanoma 86.7% | SK-MEL-28 melanoma 110%

CC(Cl)(CCl)CS(=O)(=O)c1ccc(Cl)cc1 (stereo not given)
inactive: HCT-15 colon 105% | HT29 colon 103% | SNB-75 CNS 103% | SNB-19 CNS 101% | U251 CNS 94.4% | PC-3 prostate 97.7% | SK-MEL-5 melanoma 100% | UACC-62 melanoma 99.8% | LOX IMVI melanoma 101% | SK-MEL-28 melanoma 117%

COC(=O)CCCNS(=O)(=O)c1cc(C(=O)Nc2ccc(NC(=O)c3cc(S(=O)(=O)NCCCC(=O)OC)c(O)c(O)c3O)cc2)c(O)c(O)c1O
inactive: HCT-15 colon 92.1% | HT29 colon 79.8% | SNB-75 CNS 95.1% | SNB-19 CNS 96.1% | U251 CNS 70.3% | PC-3 prostate 83.3% | SK-MEL-5 melanoma 93.6% | UACC-62 melanoma 76.7% | SK-MEL-28 melanoma 110%
active: LOX IMVI melanoma 2.88%

CCn1c(SCC(=O)c2ccc(Br)cc2)nnc1-c1cc2c([nH]c3ccccc32)c(-c2cccc(O)c2)n1
inactive: HCT-15 colon 56.2% | HT29 colon 91.6% | SNB-75 CNS 60.9% | SNB-19 CNS 98.9% | U251 CNS 58.5% | PC-3 prostate 68.6% | SK-MEL-5 melanoma 52.7% | UACC-62 melanoma 89.6% | LOX IMVI melanoma 48.2% | SK-MEL-28 melanoma 73.7%
